In PubChem BioAssay (EPA / NIEHS):
Activity calls are given as the source filed them. How the source made its calls: active means hit-call score of the fitted dose curve at least 0.9, where 1 is the maximum; inactive means score below 0.9.

The molecules below were run against X-box-binding protein 1 (Homo sapiens) (UniProt P17861) (assay: ATG_Xbp1_CIS: Attagene CIS-FACTORIAL HepG2 Assay for human X-box Binding Protein 1 (XBP1) (AID 2282972)). Settings: HepG2 XBP1 cis-element reporter, Attagene multiplex; actives raise or lower the signal.
Chain of X-box-binding protein 1 (Homo sapiens) (P17861 whole entry, looked up): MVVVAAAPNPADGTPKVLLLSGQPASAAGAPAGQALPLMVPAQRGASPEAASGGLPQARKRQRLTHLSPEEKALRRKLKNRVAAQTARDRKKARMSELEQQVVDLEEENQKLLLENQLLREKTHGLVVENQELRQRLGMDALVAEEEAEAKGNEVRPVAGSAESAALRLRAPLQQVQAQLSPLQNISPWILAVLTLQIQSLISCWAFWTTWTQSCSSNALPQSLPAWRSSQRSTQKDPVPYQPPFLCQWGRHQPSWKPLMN
Protocol: ATG_CIS is a cell-based, multiplexed-readout assay that uses HepG2, a human liver cell line, with measurements taken at 24 hours after chemical dosing in a 24-well plate.ATG_Xbp1_CIS is one of 52 assay component(s) measured or calculated from the ATG_CIS assay. It is designed to make measurements of mRNA induction, a form of inducible reporter, as detected with fluorescence intensity signals by Reverse transcription polymerase chain reaction (RT-PCR) and Capillary electrophoresis technology.Data from the assay component ATG_Xbp1_CIS was analyzed into 1 assay endpoint. This assay endpoint, ATG_Xbp1_CIS, was analyzed with bidirectional fitting relative to DMSO as the negative control and baseline of activity. Using a type of inducible reporter, measures of mRNA for gain or loss-of-signal activity can be used to understand the reporter gene at the transcription factor-level as they relate to the gene XBP1. Furthermore, this assay endpoint can be referred to as a primary readout, because this assay has produced multiple assay endpoints where this one serves a reporter gene function. To generalize the intended target to other relatable targets, this assay endpoint is annotated to the dna binding intended target family, where the subfamily is basic leucine zipper.
Human liver HepG2 cells are transiently transfected with multiple reporter transcription units (MRTUs) in 6-well plates using FuGene 6 reagent (Roche; 3 ml FuGene/1 mg DNA). The MRTU constructs are regulated by a cis-regulating element (promoter). […] A major difference between the CIS and TRANS system is that in CIS activities of endogenous TFs are measured, whereas the TRANS assay evaluates changes in activities of exogenous, chimeric NR-Gal4 proteins. […] At the end of 24 hour incubation, total RNA was isolated using TriZol reagent (Invitrogen). The isolated RNA is then reverse-transcribed using oligo(dT) primer and Mo-MLV reverse transcriptase (Invitrogen) with DNAse I (Ambion) treatment for 30 min. The one-tenth of the produced cDNA was amplified by PCR using Taq DNA polymerase (Invitrogen) and two reporter sequence-specific primers. The PCR products were fluorescently labeled by primer extension with 6-arboxyfluorescein (6-FAM) 5'-labeled reporter sequence-specific primer (2 min at 95 C, 20 s at 68 C and 10 min at 72 C) and these products were digested with 5U of HpaI (New England Biolabs) for 2h at 37 C. The fragments were purified using Qiaquick PCR columns (Qiagen), analyzed on an ABI 3130xL genetic analyzer (Applied Biosystems) with peak positions identified by using a set of X-rhodamine (ROX)-labeled MapMarker1000 molecular weight standards (BioVentures). The raw capillary electrophoresis data was processed using Attagraph software (Attagene).
In the case of `Cc1cc(=O)oc2cc(N(C)C)ccc12`, the outcome is reported as “inactive”.
`O=C(O)COCC(=O)O` was tested, and the outcome was “inactive”.
With `NC(=S)NNC(N)=S` the outcome was “inactive”.
`C#CC(C)N(C)C(=O)Nc1ccc(Cl)cc1` (stereo not given) was tested, and the outcome was “inactive”.
With `CCCC(O)C(O)CO` (stereo not given) the outcome was “inactive”.
In the case of `CCCCCCC(O)CCCCCCCCCCC(=O)O` (stereo not given), the outcome is reported as “inactive”.
`C#CC(C)(O)CC(C)C` (stereo not given) was tested, and the outcome was “inactive”.
`CCN(CCC#N)c1ccc(N=Nc2ccc([N+](=O)[O-])cc2)cc1` was tested, and the outcome was “inactive”.
`C=CCCCCCCCCCC` was tested, and the outcome was “inactive”.
With `COCCc1ccc(OCC(O)CNC(C)C)cc1` (stereo not given) the outcome was “inactive”.
With `Brc1ccc(Br)c(Br)c1` the outcome was “inactive”.
`O=C(Nc1ccc2c(O)c(N=Nc3ccc(N=Nc4ccc(S(=O)(=O)O)cc4)cc3)c(S(=O)(=O)O)cc2c1)c1ccccc1` was tested, and the outcome was “inactive”.
With `O=C(O)c1ccc(O)cc1` the outcome was “inactive”.
For `CSCCC=O`, the outcome was “inactive”.
For `Cc1cccc(Nc2ccccc2)c1`, the AC50 was 133 µM (active).
For `COCCOC(=O)c1ccccc1C(=O)OCCOC`, the outcome was “inactive”.
`CCCCCCCCCCCCN1CCCCCC1=O` was tested, and the AC50 was 14.5 µM (active).
In the case of `COC(CC(C)CCCC(C)(C)O)OC` (stereo not given), the outcome is reported as “inactive”.
In the case of `CCCCCCC(C)(C)S`, the outcome is reported as “inactive”.
In the case of `c1ccc(CN(Cc2ccccc2)Cc2ccccc2)cc1`, the outcome is reported as “inactive”.
With `CC1=NN(c2ccc(S(=O)(=O)O)cc2)C(=O)C1` the outcome was “inactive”.
In the case of `Nc1ccc2cc(S(=O)(=O)O)cc(O)c2c1N=Nc1ccccc1C(F)(F)F`, the outcome is reported as “inactive”.
`C=C(C#N)C(=O)OCC` was tested, and the outcome was “inactive”.
In the case of `CC1CCC(C(C)C)C(O)C1` (stereo not given), the outcome is reported as “inactive”.
`CCOc1ccc(N=Nc2ccc(C=Cc3ccc(N=Nc4ccc(OCC)cc4)cc3S(=O)(=O)O)c(S(=O)(=O)O)c2)cc1` was tested, and the outcome was “inactive”.
For `O=P(O)(O)O`, the outcome was “inactive”.
With `CN1CCOCC1` the outcome was “inactive”.
With `O=C(Nc1ccc([N+](=O)[O-])cc1)Nc1ccc([N+](=O)[O-])cc1` (tested in a mixture with another compound) the outcome was “inactive”.
In the case of `Cc1cc(C)nc(NS(=O)(=O)c2ccc(N)cc2)n1`, the outcome is reported as “inactive”.
In the case of `C=C1CC[C@H](O)C/C1=C/C=C1\CCC[C@]2(C)[C@@H]([C@H](C)/C=C/[C@H](C)C(C)C)CC[C@@H]12`, the outcome is reported as “inactive”.
With `CC(C)c1ccccc1O` the outcome was “inactive”.
For `O=C(c1ccccc1)C(O)c1ccccc1` (stereo not given), the outcome was “inactive”.
In the case of `CCOC(=O)CN`, the outcome is reported as “inactive”.
For `CCCCSCCCC`, the outcome was “inactive”.
`CC(=O)c1ccccn1` was tested, and the outcome was “inactive”.
For `CC[N+](C)(CC)CC`, the outcome was “inactive”.
For `C=CC(C)(O)CCC=C(C)C` (stereo not given), the outcome was “inactive”.
`CC(=O)c1c(C)c([N+](=O)[O-])c(C(C)(C)C)c([N+](=O)[O-])c1C` was tested, and the outcome was “inactive”.
With `CN1C(=O)c2ccccc2C1=O` the outcome was “inactive”.
In the case of `Clc1ccc(C(c2ccccc2Cl)C(Cl)Cl)cc1` (stereo not given), the outcome is reported as “inactive”.
